# Assay results: ChEMBL document CHEMBL1157539, “Thousands of chemical starting points for antimalarial lead identification” (Nature, 2010)
# Several values for one entry are separate records, joined by “and”; a condition that tells them apart may be missing. Identical values can stand only once.
# Tested on: Plasmodium falciparum
# Assay: GSK_TCMDC: Inhibition of Plasmodium falciparum Dd2 in whole red blood cells, using parasite LDH activity as an index of growth. Test compounds present at 2uM
# Assay type: functional
row,SMILES,Inhibition
1,CN(C)C(=O)CCCn1c(CNCCCNc2cc(=O)c3ccccc3[nH]2)cc2c(Cl)cc(Cl)cc21.Cl,0%
2,O=C(Nc1ccc(-n2ccc(C(F)(F)F)n2)cc1)c1cccs1,67%
3,O=C(N[C@H]1CCCC[C@H]1C(=O)O)c1ccccc1,3%
4,O=C(O)/C=C\C(=O)O.O=c1c2sc(-c3ccc(Cl)cc3)cc2ncn1Cc1ccc(OCCN2CCCC2)c2ccccc12,81%
5,O=C(Nc1ccc(Cl)c(Cl)c1)N1CCC(CNCc2cccc([N+](=O)[O-])c2)CC1.O=C(O)C(F)(F)F,6%
6,O=C(NCCCCN1CCC(c2c[nH]c3ccc(-c4ccccc4)cc23)CC1)c1ccc(-c2ccccc2)cc1.O=C(O)C(=O)O,40%
7,CCn1c(CN2CCC(C)CC2)nc2cc(NC(=O)c3cccs3)ccc21,95%
8,C=CCOC(=O)O[C@@H]1[C@@H](OC(=O)OCC=C)[C@@H](OC)O[C@H](COC(c2ccccc2)(c2ccccc2)c2ccccc2)[C@H]1OC(=O)OCC=C,96%
9,CCOC(=O)c1ccc(NC(=O)N(Cc2ccc(-c3ccc(CN4CCNCC4)cc3)cc2)C2CCN(Cc3ccccc3)CC2)cc1.O=C(O)C(F)(F)F,93%
10,O=C(/C=C/c1ccc(Cl)c(Cl)c1)NCCCCCCN1CCN(C(=O)Nc2ccc(C(F)(F)F)cc2)CC1,44%
11,CN1CCN(c2nc(NCCNc3ccc([N+](=O)[O-])cc3)c3ccccc3n2)CC1,25%
12,CC(=O)Nc1ncc(C(=O)Nc2cccc(-c3ccc(-c4nc5cc(F)ccc5[nH]4)cc3)c2)s1,78%
13,CC(C)S(=O)(=O)N1CCN(Cc2ccc3c(c2)nc(NC(=O)c2ccsc2)n3C[C@H](O)c2ccccc2)CC1,72%
14,O=C(NCC1CCC(C(=O)NCCc2ccc(Cl)c(Cl)c2)CC1)c1ccc(O)c(-c2ccc(Cl)c(Cl)c2)c1 (centres undefined),12%
15,CS(=O)(=O)c1cccc(-c2cnc(N)c3cc(-c4ccc(F)cc4)ccc23)c1,33%
16,COc1ccc(NC(=O)c2ccc3cc4ccccc4cc3c2)cc1N1CCN(C)CC1,29%
17,CC(C)c1ccc(OCC(O)CN(C)C(C)C(O)c2ccccc2)c(Br)c1.Cl (centres undefined),97%
18,Nc1c(Cl)cc(C(O)CNCCCCCCOCCC=C2CCOCC2)cc1Cl (centres undefined),9%
19,O=c1ccc(CNc2nc(NCCc3ccccc3)nc3cc(Cl)ccc23)c[nH]1,78%
20,Cl.N=C(N)NCCCN(Cc1ccccc1)c1ccccc1,97%

row,SMILES,Inhibition
1,CC(C)COc1cc(C(=O)Nc2cnc3ccccc3c2)ccc1[N+](=O)[O-],56%
2,O=C(Nc1ccc(Oc2ccc(OC(F)(F)F)cc2)cc1)c1ccco1,71%
3,Cc1cc(N(C)C)nc(Nc2ccc(NC(=O)C3CCCCC3)cc2)n1,68%
4,COc1ccc2cc(C(=O)NC3CCC(CCN4CCc5cc(C#N)ccc5C4)CC3)[nH]c2c1.Cl (centres undefined),0%
5,Cc1cnc(N)c(/C=C/c2cncc(C(=O)NCCc3ccc(Cl)cc3Cl)c2)c1.Cl,100%
6,Cc1cc2ncn(-c3nccc(NCc4cccnc4)n3)c2cc1C.O=C(O)C(F)(F)F,98%
7,O=c1cc(NCCCCNCc2cccc(Cl)c2)[nH]c2ccccc12,41%
8,CC(C)CN1C(=O)c2ccc(C(=O)Nc3nccs3)cc2C1=O,0%
9,COc1ccc2[nH]ccc(=NN=Cc3cccc(C)n3)c2c1,99%
10,Cc1cccc2nc(-c3ccc(-c4cccc(NC(=O)c5cncn5C)c4)cc3)[nH]c12,1%
11,COc1ccccc1C1CCN(C2CCC(NC(=O)/C=C/c3cc(C(F)(F)F)cc(C(F)(F)F)c3)CC2)CC1 (centres undefined),21%
12,CCCSc1nc2c(c(=O)n1CCc1ccccc1)C1(CCCC1)Cc1ccccc1-2,53%
13,CCOc1ccc2[nH]c(-c3ccccc3)cc(=NN=Cc3ccncc3)c2c1,100%
14,Cc1noc(-c2ccc(O)cc2O)c1-c1ccc2c(c1)OCCCO2,99%
15,COc1ccc(N2CCN(C(CNC(=O)C3CCCCC3)c3ccc4c(c3)OCO4)CC2)cc1 (centres undefined),83%
16,CC[C@H](C)CNC(=O)c1cncc(-c2cccc(CNCCCc3ccccc3)c2)c1.O=C(O)C(F)(F)F,0%
17,N#Cc1ccc(-c2nc3c(N4CCCC4)cccc3n2CCNCc2ccccc2)cc1.O=C(O)C(F)(F)F,99%
18,Cc1[nH]c(C)c(-c2ccc(Oc3ccc(OC(F)(F)F)cc3)cc2)c(=O)c1Br,97% and 95%
19,O=C(Nc1cccnc1)c1cc(-c2cccnc2)nc2ccc(Br)cc12,60%

# Tested on: HepG2
# Assay: GSK_TCMDC: Percent inhibition of human HepG2 cell line. Test compounds present at 10uM.
# Assay type: functional
row,SMILES,Inhibition
1,CN(C)C(=O)CCCn1c(CNCCCNc2cc(=O)c3ccccc3[nH]2)cc2c(Cl)cc(Cl)cc21.Cl,1%
2,O=C(Nc1ccc(-n2ccc(C(F)(F)F)n2)cc1)c1cccs1,6%
3,O=C(N[C@H]1CCCC[C@H]1C(=O)O)c1ccccc1,7%
4,O=C(O)/C=C\C(=O)O.O=c1c2sc(-c3ccc(Cl)cc3)cc2ncn1Cc1ccc(OCCN2CCCC2)c2ccccc12,38%
5,O=C(Nc1ccc(Cl)c(Cl)c1)N1CCC(CNCc2cccc([N+](=O)[O-])c2)CC1.O=C(O)C(F)(F)F,13%
6,O=C(NCCCCN1CCC(c2c[nH]c3ccc(-c4ccccc4)cc23)CC1)c1ccc(-c2ccccc2)cc1.O=C(O)C(=O)O,48%
7,CCn1c(CN2CCC(C)CC2)nc2cc(NC(=O)c3cccs3)ccc21,40%
8,C=CCOC(=O)O[C@@H]1[C@@H](OC(=O)OCC=C)[C@@H](OC)O[C@H](COC(c2ccccc2)(c2ccccc2)c2ccccc2)[C@H]1OC(=O)OCC=C,5%
9,CCOC(=O)c1ccc(NC(=O)N(Cc2ccc(-c3ccc(CN4CCNCC4)cc3)cc2)C2CCN(Cc3ccccc3)CC2)cc1.O=C(O)C(F)(F)F,14%
10,O=C(/C=C/c1ccc(Cl)c(Cl)c1)NCCCCCCN1CCN(C(=O)Nc2ccc(C(F)(F)F)cc2)CC1,42%
11,CN1CCN(c2nc(NCCNc3ccc([N+](=O)[O-])cc3)c3ccccc3n2)CC1,37%
12,CC(=O)Nc1ncc(C(=O)Nc2cccc(-c3ccc(-c4nc5cc(F)ccc5[nH]4)cc3)c2)s1,18%
13,CC(C)S(=O)(=O)N1CCN(Cc2ccc3c(c2)nc(NC(=O)c2ccsc2)n3C[C@H](O)c2ccccc2)CC1,56%
14,O=C(NCCCCN1CCCC2c3ccc(O)cc3CCC21)c1ccc(-c2ccccc2)cc1 (centres undefined),32% and 26%
15,O=C(NCC1CCC(C(=O)NCCc2ccc(Cl)c(Cl)c2)CC1)c1ccc(O)c(-c2ccc(Cl)c(Cl)c2)c1 (centres undefined),0%
16,CS(=O)(=O)c1cccc(-c2cnc(N)c3cc(-c4ccc(F)cc4)ccc23)c1,28%
17,COc1ccc(NC(=O)c2ccc3cc4ccccc4cc3c2)cc1N1CCN(C)CC1,38%
18,CC(C)c1ccc(OCC(O)CN(C)C(C)C(O)c2ccccc2)c(Br)c1.Cl (centres undefined),36%
19,Nc1c(Cl)cc(C(O)CNCCCCCCOCCC=C2CCOCC2)cc1Cl (centres undefined),7%
20,O=c1ccc(CNc2nc(NCCc3ccccc3)nc3cc(Cl)ccc23)c[nH]1,21%

row,SMILES,Inhibition
1,Cl.N=C(N)NCCCN(Cc1ccccc1)c1ccccc1,0%
2,CC(C)COc1cc(C(=O)Nc2cnc3ccccc3c2)ccc1[N+](=O)[O-],19%
3,O=C(Nc1ccc(Oc2ccc(OC(F)(F)F)cc2)cc1)c1ccco1,5%
4,Cc1cc(N(C)C)nc(Nc2ccc(NC(=O)C3CCCCC3)cc2)n1,3%
5,COc1ccc2cc(C(=O)NC3CCC(CCN4CCc5cc(C#N)ccc5C4)CC3)[nH]c2c1.Cl (centres undefined),9%
6,Cc1cnc(N)c(/C=C/c2cncc(C(=O)NCCc3ccc(Cl)cc3Cl)c2)c1.Cl,2%
7,Cc1cc2ncn(-c3nccc(NCc4cccnc4)n3)c2cc1C.O=C(O)C(F)(F)F,0%
8,O=c1cc(NCCCCNCc2cccc(Cl)c2)[nH]c2ccccc12,2%
9,CC(C)CN1C(=O)c2ccc(C(=O)Nc3nccs3)cc2C1=O,3%
10,COc1ccc2[nH]ccc(=NN=Cc3cccc(C)n3)c2c1,16%
11,Cc1cccc2nc(-c3ccc(-c4cccc(NC(=O)c5cncn5C)c4)cc3)[nH]c12,2%
12,COc1ccccc1C1CCN(C2CCC(NC(=O)/C=C/c3cc(C(F)(F)F)cc(C(F)(F)F)c3)CC2)CC1 (centres undefined),31%
13,CCCSc1nc2c(c(=O)n1CCc1ccccc1)C1(CCCC1)Cc1ccccc1-2,46%
14,CCOc1ccc2[nH]c(-c3ccccc3)cc(=NN=Cc3ccncc3)c2c1,19%
15,Cc1noc(-c2ccc(O)cc2O)c1-c1ccc2c(c1)OCCCO2,8%
16,COc1ccc(N2CCN(C(CNC(=O)C3CCCCC3)c3ccc4c(c3)OCO4)CC2)cc1 (centres undefined),1%
17,CC[C@H](C)CNC(=O)c1cncc(-c2cccc(CNCCCc3ccccc3)c2)c1.O=C(O)C(F)(F)F,9%
18,N#Cc1ccc(-c2nc3c(N4CCCC4)cccc3n2CCNCc2ccccc2)cc1.O=C(O)C(F)(F)F,2%
19,Cc1[nH]c(C)c(-c2ccc(Oc3ccc(OC(F)(F)F)cc3)cc2)c(=O)c1Br,0%
20,O=C(Nc1cccnc1)c1cc(-c2cccnc2)nc2ccc(Br)cc12,9%
